According to PubChem BioAssay (NCI):
About 79,000 compounds went through this panel and 15% of them were active in at least one assay; those are over-represented in the sample as a whole. Values without a mark were called inactive. Activity calls are given as the source filed them. Rule as the data show it: active = growth inhibition above about 70%; inactive = the rest.

Experiments:
[1] = NCI Yeast Anticancer Drug Screen. Data for the rad52 strain (AID 147);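 also: 0% = growth of vehicle-treated control cultures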; details: S. cerevisiae rad52 mutant growth inhibition, stronger effect = higher value
Method in brief: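 Read-out: growth inhibition versus vehicle-treated controls. Cells were a DNA repair-deficient yeast strain treated with compounds.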

[2] = NCI Yeast Anticancer Drug Screen. Data for the wt1 strain (AID 149);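 also: 0% = growth of vehicle-treated wt1 cultures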; details: S. cerevisiae wt1 strain (SPY 50644) growth inhibition, stronger effect = higher value
Method in brief: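 Measured: growth of wt1 yeast under compound versus vehicle treatment, reported as inhibition.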

[3] = NCI Yeast Anticancer Drug Screen. Data for the rad50EPP+ strain (AID 151);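 also: 0% = growth of vehicle-treated control cultures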; details: S. cerevisiae rad50 mutant strain, stronger effect = higher value
Method in brief: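 Growth inhibition read against vehicle controls in rad50EPP+ yeast, a strain altered in DNA damage repair, after compound exposure.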

[4] = NCI Yeast Anticancer Drug Screen. Data for the mgt1 strain (AID 153); details: S. cerevisiae mgt1 mutant growth inhibition, stronger effect = higher value
Method in brief: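 mgt1 yeast grown with test compound; read-out is growth inhibition versus vehicle-treated cultures.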

[5] = NCI Yeast Anticancer Drug Screen. Data for the rad50 strain (AID 155);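 also: 0% = growth of vehicle-only cultures of the same strain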; details: S. cerevisiae rad50 strain growth inhibition, stronger effect = higher value
Method in brief: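 Growth of the mutant yeast was measured after compound exposure and referenced to vehicle-treated cultures.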

[6] = NCI Yeast Anticancer Drug Screen. Data for the mec2-1 strain (AID 157); details: S. cerevisiae mec2-1 strain, stronger effect = higher value
Method in brief: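 Yeast mec2-1 mutant treated with compound. Readout: growth inhibition vs vehicle controls.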

[7] = NCI Yeast Anticancer Drug Screen. Data for the rad14 strain (AID 159);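 also: 0% = growth of vehicle-treated control cultures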; details: S. cerevisiae rad14 strain growth inhibition, stronger effect = higher value
Method in brief: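 Here, inhibition of yeast growth was measured after compound exposure, using a strain with a genetic defect in DNA damage repair and vehicle-treated cultures as the reference.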

[8] = NCI Yeast Anticancer Drug Screen. Data for the sgs1 mgt1 strain (AID 161);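 also: 0% = growth of cultures given vehicle only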; details: S. cerevisiae sgs1 mgt1 strain, stronger effect = higher value
Method in brief: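 Inhibition of yeast growth, normalised to vehicle-treated controls, is reported for a strain bearing genetic alterations in DNA damage repair.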

[9] = NCI Yeast Anticancer Drug Screen. Data for the cln2 rad14 strain (AID 165);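 also: 0% = growth equal to vehicle treated cultures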; details: S. cerevisiae cln2 rad14 strain, stronger effect = higher value
Method in brief: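 cln2 rad14 yeast strain; compound exposure; growth inhibition read vs vehicle controls.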

[10] = NCI Yeast Anticancer Drug Screen. Data for the bub3 strain (AID 167); details: S. cerevisiae bub3 mutant strain, stronger effect = higher value
Method in brief: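 Whole-cell yeast assay. The mutant strain was incubated with compounds, and growth inhibition was determined by comparison with vehicle-treated cells.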

[11] = NCI Yeast Anticancer Drug Screen. Data for the wt2 strain (AID 169);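 also: 0% = growth of vehicle-treated yeast cultures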; details: S. cerevisiae wt2 strain growth inhibition, stronger effect = higher value
Method in brief: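 Read-out: growth inhibition versus vehicle-treated control cultures after compound exposure of the yeast strain.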

[12] = NCI Yeast Anticancer Drug Screen. Data for the mlh1 strain (AID 171);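 also: 0% = growth of vehicle-treated control cultures of the same strain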; details: S. cerevisiae mlh1 strain growth inhibition, stronger effect = higher value
Method in brief: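 Read-out: growth inhibition versus vehicle controls. Strain: engineered yeast with a defined DNA repair or cell cycle defect, compound-treated.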

[13] = NCI Yeast Anticancer Drug Screen. Data for the sgs1 strain (AID 173);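 also: 0% = growth of vehicle-only control cultures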; details: S. cerevisiae sgs1 mutant, stronger effect = higher value
Method in brief: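 Read-out: yeast growth inhibition relative to vehicle controls, following compound exposure of a strain with a defined DNA repair/cell cycle alteration.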

[14] = NCI Yeast Anticancer Drug Screen. Data for the mlh1 rad18 strain (AID 175); details: S. cerevisiae mlh1 rad18 strain growth inhibition, stronger effect = higher value
Method in brief: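 Yeast w/ defined DNA-repair lesions; compound exposure; growth vs vehicle controls → % inhibition.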

[15] = NCI Yeast Anticancer Drug Screen. Data for the rad18 strain (AID 177); details: S. cerevisiae rad18 mutant growth inhibition, stronger effect = higher value
Method in brief: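 Readout: growth inhibition vs vehicle controls. Cells: genetically altered yeast strain, DNA repair defect.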

[16] = at 5.0 µM (retest, dose inferred, filed as 0.5)
[17] = at 50.0 µM (retest, dose inferred, filed as 5.0)

C[C](C)(C)[Ge]([O][Ge]([c]1ccccc1)[c]1ccccc1)([O][Ge]([c]1ccccc1)[c]1ccccc1)[C](C)(C)C
growth inhibition ([1]; at 1.2 µM): 1%
growth inhibition ([1]; at 3.7 µM): 15%
growth inhibition ([1]; at 11.0 µM): 53%
growth inhibition ([1]; at 33.0 µM): 74% (active)
growth inhibition ([1]; at 100.0 µM): 78% (active)
growth inhibition ([2]; at 1.2 µM): -3%
growth inhibition ([2]; at 3.7 µM): 5%
growth inhibition ([2]; at 11.0 µM): 42%
growth inhibition ([2]; at 33.0 µM): 68%
growth inhibition ([2]; at 100.0 µM): 75% (active)
growth inhibition ([3]; at 1.2 µM): 0%
growth inhibition ([3]; at 3.7 µM): 5%
growth inhibition ([3]; at 11.0 µM): 5%
growth inhibition ([3]; at 33.0 µM): 1%
growth inhibition ([3]; at 100.0 µM): -3%
growth inhibition ([4]; at 1.2 µM): -2%
growth inhibition ([4]; at 3.7 µM): 3%
growth inhibition ([4]; at 11.0 µM): 44%
growth inhibition ([4]; at 33.0 µM): 67%
growth inhibition ([4]; at 100.0 µM): 62%
growth inhibition ([5]; at 1.2 µM): -1%
growth inhibition ([5]; at 3.7 µM): 6%
growth inhibition [5, 16]: 12%
growth inhibition ([5]; at 11.0 µM): 42%
growth inhibition ([5]; at 33.0 µM): 63%
growth inhibition [5, 17]: 63%
growth inhibition ([5]; at 50.0 µM): 71.9% (active)
growth inhibition ([5]; at 100.0 µM): 71% (active)
growth inhibition ([6]; at 1.2 µM): 4%
growth inhibition ([6]; at 3.7 µM): 21%
growth inhibition [6, 16]: 29%
growth inhibition ([6]; at 11.0 µM): 60%
growth inhibition ([6]; at 33.0 µM): 80% (active)
growth inhibition [6, 17]: 75% (active)
growth inhibition ([6]; at 50.0 µM): 65.8%
growth inhibition ([6]; at 100.0 µM): 79% (active)
growth inhibition ([7]; at 1.2 µM): -4%
growth inhibition ([7]; at 3.7 µM): 1%
growth inhibition ([7]; at 11.0 µM): 23%
growth inhibition ([7]; at 33.0 µM): 46%
growth inhibition ([7]; at 100.0 µM): 57%
growth inhibition [8, 16]: 19%
growth inhibition [8, 17]: 80% (active)
growth inhibition ([8]; at 50.0 µM): 61.6%
growth inhibition [9, 16]: 26%
growth inhibition [9, 17]: 82% (active)
growth inhibition ([9]; at 50.0 µM): 67.8%
growth inhibition ([10]; at 1.2 µM): -4%
growth inhibition ([10]; at 3.7 µM): 4%
growth inhibition [10, 16]: 9%
growth inhibition ([10]; at 11.0 µM): 53%
growth inhibition ([10]; at 33.0 µM): 77% (active)
growth inhibition [10, 17]: 79% (active)
growth inhibition ([10]; at 50.0 µM): 76.7% (active)
growth inhibition ([10]; at 100.0 µM): 79% (active)
growth inhibition ([11]; at 1.2 µM): -1%
growth inhibition ([11]; at 3.7 µM): 10%
growth inhibition ([11]; at 11.0 µM): 46%
growth inhibition ([11]; at 33.0 µM): 64%
growth inhibition ([11]; at 100.0 µM): 64%
growth inhibition ([12]; at 1.2 µM): 0%
growth inhibition ([12]; at 3.7 µM): 9%
growth inhibition ([12]; at 11.0 µM): 49%
growth inhibition ([12]; at 33.0 µM): 66%
growth inhibition ([12]; at 100.0 µM): 68%
growth inhibition ([13]; at 1.2 µM): 8%
growth inhibition ([13]; at 3.7 µM): 27%
growth inhibition ([13]; at 11.0 µM): 71% (active)
growth inhibition ([13]; at 33.0 µM): 78% (active)
growth inhibition ([13]; at 100.0 µM): 76% (active)
growth inhibition [14, 16]: 48%
growth inhibition [14, 17]: 90% (active)
growth inhibition ([14]; at 50.0 µM): 75.9% (active)
growth inhibition ([15]; at 1.2 µM): 4%
growth inhibition ([15]; at 3.7 µM): 20%
growth inhibition ([15]; at 11.0 µM): 56%
growth inhibition ([15]; at 33.0 µM): 73% (active)
growth inhibition ([15]; at 100.0 µM): 74% (active)

O=C(/C=C/c1cc(Cl)cc(Cl)c1O)c1cccc(O)c1
growth inhibition ([1]; at 1.2 µM): 37%
growth inhibition ([1]; at 3.7 µM): 36%
growth inhibition ([1]; at 11.0 µM): 80% (active)
growth inhibition ([1]; at 33.0 µM): 98% (active)
growth inhibition ([1]; at 100.0 µM): 99% (active)
growth inhibition ([2]; at 1.2 µM): 4%
growth inhibition ([2]; at 3.7 µM): 6%
growth inhibition ([2]; at 11.0 µM): 50%
growth inhibition ([2]; at 33.0 µM): 98% (active)
growth inhibition ([2]; at 100.0 µM): 97% (active)
growth inhibition ([3]; at 1.2 µM): 66%
growth inhibition ([3]; at 3.7 µM): 70% (active)
growth inhibition ([3]; at 11.0 µM): 86% (active)
growth inhibition ([3]; at 33.0 µM): 97% (active)
growth inhibition ([3]; at 100.0 µM): 97% (active)
growth inhibition ([4]; at 1.2 µM): 14%
growth inhibition ([4]; at 3.7 µM): 25%
growth inhibition ([4]; at 11.0 µM): 89% (active)
growth inhibition ([4]; at 33.0 µM): 99% (active)
growth inhibition ([4]; at 100.0 µM): 98% (active)
growth inhibition ([5]; at 1.2 µM): 1%
growth inhibition ([5]; at 3.7 µM): 16%
growth inhibition [5, 16]: 14%
growth inhibition ([5]; at 11.0 µM): 67%
growth inhibition ([5]; at 33.0 µM): 97% (active)
growth inhibition [5, 17]: 97% (active)
growth inhibition ([5]; at 50.0 µM): 94% (active)
growth inhibition ([5]; at 100.0 µM): 97% (active)
growth inhibition ([6]; at 1.2 µM): -19%
growth inhibition ([6]; at 3.7 µM): 0%
growth inhibition [6, 16]: -9%
growth inhibition ([6]; at 11.0 µM): 85% (active)
growth inhibition ([6]; at 33.0 µM): 99% (active)
growth inhibition [6, 17]: 99% (active)
growth inhibition ([6]; at 50.0 µM): 95.2% (active)
growth inhibition ([6]; at 100.0 µM): 98% (active)
growth inhibition ([7]; at 1.2 µM): 31%
growth inhibition ([7]; at 3.7 µM): 48%
growth inhibition ([7]; at 11.0 µM): 96% (active)
growth inhibition ([7]; at 33.0 µM): 98% (active)
growth inhibition ([7]; at 100.0 µM): 97% (active)
growth inhibition [8, 16]: 6%
growth inhibition [8, 17]: 95% (active)
growth inhibition ([8]; at 50.0 µM): 94% (active)
growth inhibition [9, 16]: 29%
growth inhibition [9, 17]: 98% (active)
growth inhibition ([9]; at 50.0 µM): 91.5% (active)
growth inhibition ([10]; at 1.2 µM): -12%
growth inhibition ([10]; at 3.7 µM): -11%
growth inhibition [10, 16]: 38%
growth inhibition ([10]; at 11.0 µM): 39%
growth inhibition ([10]; at 33.0 µM): 97% (active)
growth inhibition [10, 17]: 97% (active)
growth inhibition ([10]; at 50.0 µM): 93.2% (active)
growth inhibition ([10]; at 100.0 µM): 97% (active)
growth inhibition ([12]; at 1.2 µM): 0%
growth inhibition ([12]; at 3.7 µM): 21%
growth inhibition ([12]; at 11.0 µM): 80% (active)
growth inhibition ([12]; at 33.0 µM): 98% (active)
growth inhibition ([12]; at 100.0 µM): 98% (active)
growth inhibition [14, 16]: 46%
growth inhibition [14, 17]: 97% (active)
growth inhibition ([14]; at 50.0 µM): 92.7% (active)
growth inhibition ([15]; at 1.2 µM): 14%
growth inhibition ([15]; at 3.7 µM): 13%
growth inhibition ([15]; at 11.0 µM): 56%
growth inhibition ([15]; at 33.0 µM): 98% (active)
growth inhibition ([15]; at 100.0 µM): 98% (active)

O=C1C(=O)c2ccccc2C(O)=C1C(C1=C(O)c2ccccc2C(=O)C1=O)c1ccc(Cl)cc1
growth inhibition ([1]; at 1.2 µM): 9%
growth inhibition ([1]; at 3.7 µM): 26%
growth inhibition ([1]; at 11.0 µM): 62%
growth inhibition ([1]; at 33.0 µM): 60%
growth inhibition ([1]; at 100.0 µM): 48%
growth inhibition ([2]; at 1.2 µM): 4%
growth inhibition ([2]; at 3.7 µM): 8%
growth inhibition ([2]; at 11.0 µM): 31%
growth inhibition ([2]; at 33.0 µM): 32%
growth inhibition ([2]; at 100.0 µM): 29%
growth inhibition ([3]; at 1.2 µM): 7%
growth inhibition ([3]; at 3.7 µM): 28%
growth inhibition ([3]; at 11.0 µM): 51%
growth inhibition ([3]; at 33.0 µM): 48%
growth inhibition ([3]; at 100.0 µM): 30%
growth inhibition ([4]; at 1.2 µM): 4%
growth inhibition ([4]; at 3.7 µM): 9%
growth inhibition ([4]; at 11.0 µM): 64%
growth inhibition ([4]; at 33.0 µM): 75% (active)
growth inhibition ([4]; at 100.0 µM): 69%
growth inhibition ([5]; at 1.2 µM): 11%
growth inhibition ([5]; at 3.7 µM): 18%
growth inhibition [5, 16]: -7%
growth inhibition ([5]; at 11.0 µM): 51%
growth inhibition ([5]; at 33.0 µM): 41%
growth inhibition [5, 17]: 73% (active)
growth inhibition ([5]; at 50.0 µM): 92.5% (active)
growth inhibition ([5]; at 100.0 µM): 31%
growth inhibition ([6]; at 1.2 µM): 10%
growth inhibition ([6]; at 3.7 µM): 18%
